In PubChem BioAssay (NCATS) one finds Potency data, which are given here for 14 compounds.

Assay [1] addresses N-terminal Xaa-Pro-Lys N-methyltransferase 1 (Homo sapiens) (UniProt Q9BV86). Kind of assay: qHTS Assay for Inhibitors of N-terminal methyltransferase 1 (NTMT1): LOPAC validation of the NTMT1 SAHH-coupled ThioGlo3 Assay (AID 1347143).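 Also: SAH from peptide methylation measured as thiol fluorescence via SAHH coupling and ThioGlo3; potency is read from the fitted curve at half-maximal effect; nearly all actives have a fitted effect of over 70% in size.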 An outline of the steps: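 NTMT1 125nM + cpds (various conc.), 1 min RT; add SAM 100uM/SAHH 10uM/ThioGlo3 15uM (addition mix). SAHH-coupled thiol detection, Ex340/Em450, t0 and 30 min RT; signal normalized to background. LOPAC 1280-cpd pilot.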

The nature of assay [2]: qHTS for Inhibitors of Plasmodium falciparum (CP250) proliferation (AID 504320). Also: potency is read from the fitted curve at half-maximal effect. The procedure, abridged:
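Parasite growth measured as SYBR Green DNA fluorescence (ex 485, em 535 nm) after overnight lysis following 72 h culture at 37 °C, 0.3% parasitemia, 2.5% hematocrit. Values normalized against DMSO and 0.29 uM artemisinin controls, with plate-stack correction.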

Assay [3] deals with Atrial natriuretic peptide receptor 1 (Homo sapiens) (UniProt P16066). The experiment in a line: Natriuretic polypeptide receptor (hNpr1) antagonism - Pilot CMLD screen (AID 1347052; calls by dose curve;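 also: HEK293 cells with hNpr1 stimulated by hNppA peptide at 0.1 nM; cGMP level read as GloSensor luciferase luminescence after agonist stimulation; series mostly up to about 9.2 µM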).
Sequence of Atrial natriuretic peptide receptor 1 (Homo sapiens) (P16066 whole entry, looked up): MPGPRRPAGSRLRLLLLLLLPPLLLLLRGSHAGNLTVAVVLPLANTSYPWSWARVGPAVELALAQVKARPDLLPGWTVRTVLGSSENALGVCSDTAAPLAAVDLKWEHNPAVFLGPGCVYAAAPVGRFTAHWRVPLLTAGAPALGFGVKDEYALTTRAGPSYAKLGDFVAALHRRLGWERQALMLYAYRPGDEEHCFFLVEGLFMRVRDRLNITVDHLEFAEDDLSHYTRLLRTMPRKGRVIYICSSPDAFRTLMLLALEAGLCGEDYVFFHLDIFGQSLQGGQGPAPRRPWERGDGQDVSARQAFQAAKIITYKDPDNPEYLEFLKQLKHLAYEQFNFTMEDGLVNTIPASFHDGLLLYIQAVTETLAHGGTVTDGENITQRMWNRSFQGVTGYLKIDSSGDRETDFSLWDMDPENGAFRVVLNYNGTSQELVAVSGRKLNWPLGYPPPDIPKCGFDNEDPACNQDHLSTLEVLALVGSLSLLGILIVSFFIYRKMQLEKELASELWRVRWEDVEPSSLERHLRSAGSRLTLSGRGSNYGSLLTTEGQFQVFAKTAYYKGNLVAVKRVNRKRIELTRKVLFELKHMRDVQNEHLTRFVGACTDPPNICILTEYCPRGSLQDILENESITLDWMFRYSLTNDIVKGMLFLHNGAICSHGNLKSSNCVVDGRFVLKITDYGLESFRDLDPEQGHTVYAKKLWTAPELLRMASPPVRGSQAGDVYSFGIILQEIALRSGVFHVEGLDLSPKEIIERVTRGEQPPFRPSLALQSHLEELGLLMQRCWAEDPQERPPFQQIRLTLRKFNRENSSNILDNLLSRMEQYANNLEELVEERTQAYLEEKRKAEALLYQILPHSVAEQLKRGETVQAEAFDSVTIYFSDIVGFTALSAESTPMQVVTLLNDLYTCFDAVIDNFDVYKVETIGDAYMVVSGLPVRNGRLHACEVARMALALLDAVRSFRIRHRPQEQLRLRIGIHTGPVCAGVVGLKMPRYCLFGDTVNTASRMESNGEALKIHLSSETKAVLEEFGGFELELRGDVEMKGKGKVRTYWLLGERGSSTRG
The target in assay [4] is Furin (Homo sapiens) (UniProt P09958). Kind of assay: Furin counterscreen qHTS for Zika virus inhibitors (AID 1347149). Also: potency is read from the fitted curve at half-maximal effect; nearly all actives have a fitted effect of over 70% in size. An outline of the steps:
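Counterscreen measures cleavage of 2 microM BOC-RVRR-AMC, below its ~15 microM Km, by 5 nM full-length human furin at pH 7.0 after a 15-min compound preincubation. Inhibition derives from the 15-min fluorescence increase at 37C.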

Each structure is given as a SMILES string. Records with an inconclusive call do not appear. Active and inactive are the calls of the source. Unless noted, calls follow the shape of the dose curve; as a rule, active = well fitted curve in the direction sought with a large enough effect; inconclusive = small, poorly fitted or top-dose-only effect, or another doubt; inactive = no such curve, though single readings can be large; an effect the other way counts as inactive or inconclusive.

Sequence of N-terminal Xaa-Pro-Lys N-methyltransferase 1 (Homo sapiens) (Q9BV86 whole entry, looked up): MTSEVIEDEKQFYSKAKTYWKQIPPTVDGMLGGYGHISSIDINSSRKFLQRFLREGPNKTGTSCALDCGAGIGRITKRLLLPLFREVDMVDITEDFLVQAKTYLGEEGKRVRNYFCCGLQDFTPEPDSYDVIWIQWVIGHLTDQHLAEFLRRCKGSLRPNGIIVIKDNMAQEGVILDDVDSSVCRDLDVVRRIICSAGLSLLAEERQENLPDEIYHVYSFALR
Sequence of Furin (Homo sapiens) (P09958 whole entry, looked up): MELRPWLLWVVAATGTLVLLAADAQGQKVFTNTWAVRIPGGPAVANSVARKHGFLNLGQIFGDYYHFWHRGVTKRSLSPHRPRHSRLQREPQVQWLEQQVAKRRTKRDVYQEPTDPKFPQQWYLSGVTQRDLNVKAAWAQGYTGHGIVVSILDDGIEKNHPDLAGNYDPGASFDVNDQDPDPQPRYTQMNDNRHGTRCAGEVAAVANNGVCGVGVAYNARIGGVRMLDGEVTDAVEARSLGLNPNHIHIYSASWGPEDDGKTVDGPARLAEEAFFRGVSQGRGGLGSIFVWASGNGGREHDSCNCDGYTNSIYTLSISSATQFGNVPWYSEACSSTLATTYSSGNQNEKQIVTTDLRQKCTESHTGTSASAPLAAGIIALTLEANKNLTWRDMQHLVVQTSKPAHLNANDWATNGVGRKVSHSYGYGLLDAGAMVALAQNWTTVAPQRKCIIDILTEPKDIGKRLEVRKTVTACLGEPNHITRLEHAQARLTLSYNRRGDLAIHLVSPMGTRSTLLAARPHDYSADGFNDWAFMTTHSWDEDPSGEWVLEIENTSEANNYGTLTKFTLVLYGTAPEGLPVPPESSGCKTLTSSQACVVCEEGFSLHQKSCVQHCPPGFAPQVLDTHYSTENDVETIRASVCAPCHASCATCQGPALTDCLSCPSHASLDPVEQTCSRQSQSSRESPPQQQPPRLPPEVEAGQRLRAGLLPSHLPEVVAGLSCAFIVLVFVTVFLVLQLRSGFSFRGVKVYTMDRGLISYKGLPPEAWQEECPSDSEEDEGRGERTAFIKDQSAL

As to `CSc1nc(N)c2ncn([C@@H]3O[C@H](COP(=O)(O)OP(=O)(O)OP(=O)(O)O)C(O)[C@H]3O)c2n1` (some centres undefined), the Potency in assay [1] is 50.1 µM (active). In the case of `Cc1cccc(C)c1Nc1oc(-c2ccccc2)nc1-c1ccccc1F`, the Potency entry in assay [2] and in assay [3] was “inactive” in each case. In the case of `N.N.N.N.N.N.N.N.N.N.N.N.N.N.O.O.[Cl-].[Cl-].[Cl-].[Cl-].[Cl-].[Cl-].[Ru+4].[Ru+5].[Ru+5]`, the Potency in assay [1] was 44.7 µM (active).

Consider `CCCCCCCCCC(=O)N[C@H](CCCN=C(N)N)C(=O)N[C@@H](C(=O)N[C@H](CCCCN)C(=O)N[C@@H](CCCN=C(N)N)C(=O)CCl)C(C)C`, for which the Potency in assay [4] is 0.0891 µM (active).

On to `CC=CC1=Cc2ccccc2C(C(C(=O)OC)C(=O)OC)N1C(=O)OC` (centres undefined), for which the Potency entry in assay [2] and in assay [3] was “inactive” in each case.

`C[C@@H]1CC[C@H]2C(=O)N(CC3CCCCC3)C[C@H](O)CN2[C@@H]1c1ccc(Br)cc1`: the Potency result in assay [2] and in assay [3] was “inactive” each time. Turning to `CC1=C[C@H]2c3ccccc3C[C@H]2CO[C@]12C(=O)N(Cc1ccc(Br)cc1)c1ccccc12`, the Potency entry in assay [2] and in assay [3] was “inactive” in each case.

Regarding `COCCN1C(=O)C2=C(C1=O)C1N(C)c3ccccc3[C@@]13C[C@@H](CO)N(C(=O)c1ccc(Br)cc1)C3=N2` (some centres undefined), the Potency entry in assay [2] and in assay [3] was “inactive” throughout. On to `NC(N)=Nc1ccc(O[C@H]2C[C@@H](Oc3ccc(N=C(N)N)cc3)[C@H](N=C(N)N)C[C@@H]2N=C(N)N)cc1`, for which, in assay [4], the Potency is 1.26 µM (active). `COc1cc2c(cc1OC)[C@@H]1O[C@](c3ccsc3)(C2)Oc2c1c(=O)oc1ccc(F)cc21`: the Potency result in assay [2] and in assay [3] was “inactive” each time. Regarding `C[C@H]1CC[C@H]2C(=O)N(Cc3cccc([N+](=O)[O-])c3)C[C@H](O)CN2[C@H]1c1cccc(Br)c1`, the Potency result in assay [2] and in assay [3] was “inactive” throughout. `COC(=O)[C@@H]1CC[C@H](C)[C@@H](c2ccc(C)cc2)N1C(=O)c1ccc(C=NO[C@H](C)CN2CCCc3nc(C)c(C)cc32)cc1`: the Potency in assay [2] is 1.51 µM (active). Further, the Potency result in assay [3] is “inactive”.

As for `Cc1cc2c(c(=O)o1)[C@H]1O[C@](CCCCN3C(=O)c4ccccc4C3=O)(Cc3cc(C#N)ccc31)O2`, the Potency result in assay [2] and in assay [3] was “inactive” each time. Take `O=C1Nc2ccccc2[C@@]12O[C@H](COc1ccccc1)CC1=C2CCC1`: the Potency entry in assay [2] and in assay [3] was “inactive” throughout.
